Reference: PubChem BioAssay (Tox21)
A number with no mark means an inactive call. The call rests on the fitted dose curve; in most records, active means well fitted curve in the direction sought with a large enough effect in the repeat runs; inconclusive means weak or mixed curves; inactive means flat fitted curve, though single readings scatter.

assay: qHTS assay to test for compound auto fluorescence at 535 nm (green) in HepG2 cells (AID 720675); details: green autofluorescence 485/535 nm, 1 h; series mostly up to 91.3 µM; fluorescence, % of fluorescein control: at the top concentration
On the % scale 0 is the no-effect control and ±100 the full control effect.

| SMILES | fluorescence, % of fluorescein control |
| --- | --- |
| Cc1[nH]c(C)c(Cl)c(=O)c1Cl | 0.0757% [at 46 µM] |
| CC(C)Nc1ccc(NC(C)C)c2c1C(=O)c1ccccc1C2=O | -0.127% [at 46 µM] |
| Cc1cccc(Nc2ccccc2)c1 | -0.0014% |
| O=C1CCCCCCCCCCCC(=O)OCCO1 | -0.0221% |
| COc1cc(Cl)ccc1Oc1ccc(Cl)cc1Cl | -0.0193% |
| Cc1cccc(C)c1OCC(=O)N[C@@H](Cc1ccccc1)[C@@H](O)C[C@H](Cc1ccccc1)NC(=O)[C@H](C(C)C)N1CCCNC1=O | -0.167% [at 46 µM] |
| CCCCCCCCCCCCCCOS(=O)(=O)O | -0.0046% |
| Cc1c(N)cccc1[N+](=O)[O-] | -0.0361% [at 95.7 µM] |
| CC(C)O.CC(C)O.CCOC(=O)/C=C(\C)O.CCOC(=O)/C=C(\C)O.[Ti] | 0.0455% |
| C#Cc1cccc(Nc2ncnc3cc(OCCOC)c(OCCOC)cc23)c1 | -0.0791% [at 46 µM] |
| O=C(O)C1(C(=O)Nc2ccc(Cl)cc2Cl)CC1 | -0.0047% |
| O=C(CS)Nc1ccccc1 | -0.0196% [at 46 µM] |
| COc1cc(Cl)c(OC)cc1N | -0.016% |
| COc1cccc(N(C)C(=S)Oc2ccc3c(c2)CCCC3)n1 | 0.0221% [at 46 µM] |
| CC1CCC(=O)C1=O (configuration not stated) | 0.0056% [at 95.7 µM] |
| CC[N+](C)(CC)CCOC(=O)C(O)(c1ccccc1)C1CCCCC1 (configuration not stated) | 0.0127% [at 46 µM] |

| SMILES | fluorescence, % of fluorescein control |
| --- | --- |
| CCCCCCCC/C=C\CCCCCCCC(=O)OCC | 0.134% |
| O=C(O)CC(=O)C(=O)O | -0.105% |
| CCc1cc(C2=C(C(=O)O)N(c3ccccc3C(F)(F)F)S(=O)(=O)c3ccccc32)cc2c1OCO2 | 0.196% |
| CCCCNc1ccc(C(=O)OCCOCCOCCOCCOCCOCCOCCOCCOCCOC)cc1 | -0.0335% [at 18.6 µM] |
| CCC(C)c1cc(C(C)(C)C)c(O)c(C(C)(C)C)c1 (configuration not stated) | -0.0081% |
| CCOC(=O)COC(=O)c1cc(Oc2ccc(C(F)(F)F)cc2Cl)ccc1[N+](=O)[O-] | 0.0115% |
| Nc1ncn([C@H]2C[C@H](O)[C@@H](CO)O2)c(=O)n1 | 0.0022% [at 46 µM] |
| NC(N)=NCCC[C@H](N)C(=O)O | 0.0137% [at 46 µM] |
| C=CC(=O)OCCOCCOC(=O)C=C | 0.0881% |
| CN(C)c1ccc(/C=C/c2ccc([N+](=O)[O-])cc2)cc1 | -0.0437% [at 3.72 µM] |
| CCCCCCCCCCO[C@@H]1O[C@H](CO)[C@@H](O)[C@H](O)[C@H]1O | 0.0116% |
| CCCNCC(O)COc1ccccc1C(=O)CCc1ccccc1 (configuration not stated) | -0.0593% [at 46 µM] |
| C=CCOc1ccccc1OCC(O)CNC(C)C (configuration not stated) | 0.095% [at 18.6 µM] |
| O=C(O)c1nc(Cl)c(Cl)c(Cl)c1Cl | 0.0213% |
| CCO[C@H](Cc1ccc(OCCc2ccc(OS(C)(=O)=O)cc2)cc1)C(=O)O | -0.0536% [at 46 µM] |
| CCCCCCCCCCCCCCCCOS(=O)(=O)O | 0.119% [at 46 µM] |
